In the library only some 4.7% were active in any assay of this set; here they are far more common.
TRHR enhancer: qHTS for Small Molecule Agonists and Allosteric Enhancers of Human TRH Receptor: Primary Screen for Enhancers. 0.66% of 360,000 active. enhancement, % at 2 µM. TRHR cells, fluo-8 calcium fluorescence, EC20 TRH enhancement; in the data active means enhancement above about 30%
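Enhancer read-out: after compound pinning and an initial kinetic agonist-mode read, an EC20 of TRH (10 nM final) was injected and fluo-8 calcium signal (Ex 480/Em 530) followed at 1 s/cycle for 100 cycles in TRHR-expressing cells.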
D1 agonist: Allosteric Agonists of the Human D1 Dopamine Receptor: qHTS. D(1A) dopamine receptor (Homo sapiens), P21728. activation, % at 2 µM. HEK293 T-REx D1 cells, calcium flux, agonist mode. 1% of 360,000 active. AID 504660, 2011
Target sequence (P21728 whole entry, looked up): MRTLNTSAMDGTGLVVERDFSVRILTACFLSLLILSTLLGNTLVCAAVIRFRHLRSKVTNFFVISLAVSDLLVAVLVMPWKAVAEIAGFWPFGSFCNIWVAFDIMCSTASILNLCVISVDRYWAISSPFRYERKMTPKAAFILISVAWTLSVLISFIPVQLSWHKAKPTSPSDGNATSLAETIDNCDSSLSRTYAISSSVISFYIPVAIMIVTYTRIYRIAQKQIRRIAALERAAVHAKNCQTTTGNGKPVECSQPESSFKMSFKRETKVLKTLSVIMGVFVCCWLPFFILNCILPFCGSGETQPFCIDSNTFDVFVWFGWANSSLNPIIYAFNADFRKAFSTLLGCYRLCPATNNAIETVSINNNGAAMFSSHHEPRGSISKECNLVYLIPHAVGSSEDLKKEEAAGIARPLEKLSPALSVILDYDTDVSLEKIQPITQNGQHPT
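Agonism was scored from calcium flux recorded over 180 s (1 read/s) after pintool compound addition, following a 10-cycle baseline. Cells were inducible force-coupled HEK293 TREx D1, plated overnight at 30 C and loaded with no-wash calcium dye.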
TRHR agonist: qHTS for Small Molecule Agonists and Allosteric Enhancers of Human TRH Receptor: Primary Screen for Agonists | Thyrotropin-releasing hormone receptor (Homo sapiens), P34981 | TRHR cells, calcium flux fluo-8, FDSS agonist mode | activation, % at 2 µM | 0.18% of 360,000 active | AID 493084, 2011
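Steps: seed TRHR cells overnight; add fluo-8 no-wash Ca dye, RT 30 min–1.5 h; record 10 s baseline; pin-transfer compounds; monitor fluorescence 1 cycle/s for the agonist window. Calcium increases flag candidate agonists.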
D1 PAM: Potentiators of Human D1 Dopamine Receptor: qHTS; AID 504651, 2011; potentiation, % at 10 µM; 0.036% of 360,000 active; HEK293 TREx D1 cells, calcium flux, dopamine EC20 potentiation; D(1A) dopamine receptor (Homo sapiens), P21728; in the data active means potentiation above about 30%
D1 antagonist: Antagonist of Human D 1 Dopamine Receptor: qHTS. AID 504652, 2011. HEK293 TREx D1 cells, calcium flux, dopamine EC80; active compounds read low. activity change, negative = inhibition, % at 10 µM. 3.2% of 360,000 active. D(1A) dopamine receptor (Homo sapiens), P21728; in the data active means activity change below about -30%
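Kinetic fluorescence of a calcium dye serves as the read-out. D1-expressing Hek293 Trex cells, induced overnight at 30 C, are exposed to compound for 180 s before an EC80 dopamine addition, then read 180 s further.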
Numbers stand for hits; – = inactive; · = not tested or not shown; ! = a repeat was not active. Unless noted, no stated cut-off is given here; in the data, active means activation above about 30%; inactive means the rest.

SMILES | TRHR enhancer | D1 agonist | TRHR agonist | D1 PAM | D1 antagonist
CCN(c1ccccc1)S(=O)(=O)c1ccc(C(=O)N(CCCN(C)C)c2nc3c(C)cccc3s2)cc1 | – | – | – | – | –
CCn1nc([N+](=O)[O-])c(C(C#N)c2nc3cc(C(F)(F)F)ccc3s2)c(Cl)c1=O (centres undefined) | – | – | – | – | -38
COC(=O)c1ccccc1Oc1cnc2ccccc2n1 | – | – | – | – | –
Cc1nn(C(C)C(=O)NC2CCCCC2)c(=O)c2c1sc1ccccc12 (centres undefined) | – | – | – | – | -34
CCOC(=O)N1CCN(CC(O)COCc2ccccc2)CC1 (centres undefined) | – | – | – | – | –
OCC1(CCCc2ccccc2)CCN(Cc2cc(F)ccc2F)CC1 | – | – | – | – | –
CCOC(=O)C1CCN(c2nc3ccccc3nc2C(C#N)C(=O)OC(C)C)CC1 (centres undefined) | – | – | – | – | –
O=C(Nc1ccc(Oc2cccnc2)cc1)C1CCN(Cc2ccc(F)cc2)CC1 | – | 36 | – | – | –
Cc1cc(C)c(S(=O)(=O)Nc2ccc(-c3ccc(N4CCC(C)CC4)nn3)cc2)cc1C | – | – | – | – | –
Cc1ccc(-n2c(=O)[nH]c3cc(C(=O)NCc4ccccc4)ccc3c2=O)cc1 | – | – | – | – | -77
CCCNC(=O)/C=C/c1ccc(C(C)C)cc1 | 35 | – | – | – | –
COc1ccc(Cl)cc1NC(=O)c1cc2ccc3ccc(C)[nH]c3c2n1 | – | – | – | – | –
OCCCCNCc1ccc(OCc2ccc(Cl)cc2)cc1 | – | – | – | – | -51
Nc1nc(-c2ccccc2)nn1C(=O)c1ccco1 | – | – | – | – | -34.1
O=[N+]([O-])c1cc(C(F)(F)F)ccc1Oc1cccnc1[N+](=O)[O-] | – | – | – | – | -81.4
CC(C)c1c(C(=O)N/N=C/c2ccccc2OCc2c(F)cccc2Cl)nnn1-c1nonc1N | – | – | – | – | –
CCn1c(=O)c2cc(C(=O)Nc3cc(OC)c(OC)c(OC)c3)sc2c2ccccc21 | – | – | – | – | –
O=C(CSC(=S)N1CCOCC1)Nc1ncc2c(n1)CCCC2=O | – | – | – | – | –
CC(C)COc1ccc(C(=O)Nc2ccc(NC(=O)c3ccco3)cc2)cc1 | – | – | – | – | -34.9
O=C(CCc1ccccc1)Nc1cc2c(cc1Cl)OCCO2 | – | – | – | – | -30
CCOC(=O)c1oc2ccc(S(=O)(=O)n3nc(-c4ccccc4)cc3N)cc2c1C | – | – | – | – | -34
O=C(O)C1CCCCN1C(=O)c1ccc(S(=O)(=O)N2CCCC2)cc1 (centres undefined) | – | – | – | – | –
CCC(CC)C(=O)Nc1cccc(-c2ccc3nncn3n2)c1 | 31 | – | – | – | –
O=[N+]([O-])c1cc(Cl)c2cccnc2c1O | – | 30 | – | – | –
O=C1CCCC2=C1C(c1ccc(O)c(Br)c1)C1=C(CCCC1=O)N2c1ccccc1 | – | – | – | – | -37
SMILES | TRHR enhancer | D1 agonist | TRHR agonist | D1 PAM | D1 antagonist
Nc1nc(-c2ccc(-c3ccccc3)cc2)cs1 | – | – | – | – | -47
CN1CCc2c(sc3c2C(=O)NC(c2ccc(C(C)(C)C)cc2)N3)C1 (centres undefined) | – | 37 | – | – | –
COC(=O)C1CCCCN1C(=O)c1cc(COc2cccc3cnccc23)on1 (centres undefined) | – | – | – | – | -43
CCSC1=N/C(=C\c2ccccc2)C(=O)N1c1ccc(OC)cc1 | – | – | – | – | –
CCOC(=O)c1ccc(N2CCCCC2)c(NS(=O)(=O)c2cccc(C(F)(F)F)c2)c1 | – | – | – | – | -48
NNC(=O)c1ccc(N2CCc3ccccc32)c([N+](=O)[O-])c1 | – | – | – | – | -33
COc1cc2cc(Oc3ccc4ccc(=O)oc4c3)c(=O)oc2cc1OC(=O)/C=C/c1ccccc1 | – | – | – | – | -62
COc1cccc(Cn2ccn(-c3ccc(F)cc3)c(=O)c2=O)c1 | – | – | – | – | –
O=C(N/N=C/c1ccc([N+](=O)[O-])cc1)c1cccnc1 | – | – | – | – | –
Cn1nnnc1SCCNCc1ccccc1OCc1ccc(Cl)cc1 | – | – | – | – | –
Cn1cc(S(=O)(=O)N2CCCCC2)cc1C(=O)N1CCN(c2ccccc2F)CC1 | – | – | – | – | –
Cc1cccc(N(C)S(=O)(=O)c2ccc(-c3cc(C)no3)s2)c1 | – | 33! | – | – | –
CCC(=O)N1CCc2cc(S(=O)(=O)NCCC(=O)Nc3ccc(C)cc3C)ccc21 | – | – | – | – | –
Cc1ccc(S(=O)(=O)N2CCOCC2)cc1C(=O)OCC(=O)NC1CCCC(C)C1C (centres undefined) | – | – | – | – | –
CCC(=O)N1N=C(c2cccs2)CC1c1ccco1 (centres undefined) | – | – | – | – | –
Cc1cccc(N2CCn3c2nc2c3c(=O)n(CCc3ccccc3)c(=O)n2C)c1 | – | – | – | – | –
Cc1ccc(Nc2nnc(-c3ccc(C)c(S(=O)(=O)N4CCOCC4)c3)c3ccccc23)cc1 | – | – | – | – | –
COc1cc(CNCc2c[nH]c3ccccc23)cc(OC)c1 | – | – | – | – | -39.8
COc1ccc(S(=O)(=O)CCC(=O)N2CCN(c3ccc(C(C)=O)cc3)CC2)cc1 | – | – | – | – | -39
COc1ccc(NC(=O)c2oc3ccccc3c2NC(=O)c2cc(=O)c3c(C)cc(C)cc3o2)cc1 | – | – | – | – | –
CS(=O)(=O)Nc1cccc(C2=NN(C(=O)c3cccc([N+](=O)[O-])c3)C(c3cccs3)C2)c1 (centres undefined) | – | – | – | – | –
CCCc1cc(=O)[nH]c2nnc(SCCC(C)C)n12 | – | – | – | – | ·
CC(NCc1ccc(OCc2ccc(Cl)cc2)cc1)C(O)c1ccccc1 (centres undefined) | – | 38 | – | – | –
COc1cc2c(cc1O)C(Cc1ccc(O)cc1)NCC2 (centres undefined) | – | – | – | – | -76.1
CCC(C)C(NC(=O)c1ccccc1NC(=O)c1ccco1)C(=O)NNC(=O)c1ccc(OC)cc1 (centres undefined) | – | – | – | – | -63.5
O=C(CN1Cc2ccccc2C1=O)Nc1ccc2c(c1)OCCO2 | – | – | – | – | –
O=C1c2ccccc2C(=O)N1CCCCN(C(=O)c1cc([N+](=O)[O-])cc([N+](=O)[O-])c1)c1ccc(Cl)cc1 | – | – | – | – | -51

Screening results from PubChem BioAssay.
